{"source": "PubChem BioAssay AID1345085", "about": "(National Center for Advancing Translational Sciences (NCATS), 2018)", "note": "Results filed as inconclusive are left out. Unmarked numbers belong to inactive results. Calls of active or inactive are those of the source. The call rests on the fitted dose curve; in most records, active means well fitted cell-killing curve with a large enough effect; inconclusive means small, poorly fitted or top-dose-only effect, or effect the other way; inactive means no such curve, though single readings can be large or run the other way. On the % scale 0 is the no-effect control and ±100 the full control effect; potency means the concentration at half of the fitted maximal effect.", "data": [{"test_system": "SKOV3", "assay": "Confirmatory qHTS for gynecologic anti-cancer compounds from libraries of approved drugs and bioactive compounds; further: nearly all actives have a fitted effect of over 55% in size", "conditions": "gynecologic cancer cell panel viability, ATPlite luminescence, 48 h; series mostly up to 57.6 µM; activity change, negative = viability loss: at the top concentration", "method_in_brief": "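Seeding 1,000 cells per well preceded overnight (16 h) attachment, after which 48 h drug treatment across 57.5 uM–0.977 nM (11 points) was applied. Remaining cellular ATP, detected by ATPlite luminescence, defined IC50.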", "values": [{"smiles": "Cc1ccc(NC(=O)c2ccc(CN3CCN(C)CC3)cc2)cc1Nc1nccc(-c2cccnc2)n1", "activity change, negative = viability loss": "-17.9%"}, {"smiles": "OCCNC1CCCc2c1[nH]c1ccc(-c3ccccc3)cc21", "note": "(configuration not stated)", "Potency": "30.6 µM (active)"}, {"smiles": "Cn1c(=O)c(F)c(Nc2ccc(I)cc2F)c2c(=O)n(CC(O)CO)cnc21", "note": "(configuration not stated)", "Potency": "0.485 µM (active)"}, {"smiles": "CCc1c2c(nc3ccc(O)cc13)-c1cc3c(c(=O)n1C2)COC(=O)[C@]3(O)CC", "Potency": "0.0243 µM (active)"}, {"smiles": "S=c1nc[nH]c2nc[nH]c12", "Potency": "5.44 µM (active)"}, {"smiles": "CCS(=O)(=O)N1CCN(c2ccc(Nc3ncc(C(N)=O)c(NC4CC4)n3)cc2)CC1", "Potency": "15.3 µM (active)"}, {"smiles": "O=C(Nc1cn[nH]c1-c1nc2ccc(CN3CCOCC3)cc2[nH]1)NC1CC1", "Potency": "7.69 µM (active)"}, {"smiles": "COc1ccc(-c2cc3nccn3c(Nc3ncccc3C(N)=O)n2)cc1OC", "activity change, negative = viability loss": "25.3%"}, {"smiles": "COc1cccc2c1C(=O)c1c(O)c3c(c(O)c1C2=O)C[C@@](O)(C(=O)CO)C[C@@H]3O[C@H]1C[C@H](N)[C@H](O)[C@H](C)O1", "Potency": "0.432 µM (active)"}, {"smiles": "COc1cccc2cc(-c3nc(C4CCC(C(=O)O)CC4)n4ncnc(N)c34)[nH]c12", "note": "(configuration not stated)", "Potency": "1.09 µM (active)"}, {"smiles": "Cc1nc(NC(=O)N2CCCC2C(N)=O)sc1-c1ccnc(C(C)(C)C(F)(F)F)c1", "note": "(configuration not stated)", "Potency": "0.685 µM (active)"}, {"smiles": "Nc1ccn([C@@H]2O[C@H](CO)[C@@H](O)C2(F)F)c(=O)n1", "Potency": "1.37 µM (active)"}, {"smiles": "Cc1cnc(CNC(=O)c2c(=O)c3ccc(N4CCCN(C)CC4)nc3n3c2sc2ccccc23)cn1", "activity change, negative = viability loss": "5.48% [at 10.7 µM]"}, {"smiles": "C[C@]12CCC(=O)C=C1CC[C@@H]1[C@@H]2[C@@H](O)C[C@@]2(C)[C@H]1CC[C@]2(O)C(=O)CO", "activity change, negative = viability loss": "-15.7%"}, {"smiles": "CCN(CC)CCNC(=O)c1c(C)[nH]c(/C=C2\\C(=O)Nc3ccc(F)cc32)c1C", "Potency": "15.8 µM (active)"}, {"smiles": "Cc1cncc2cccc(S(=O)(=O)N3CCCN(C(=O)CN)C[C@@H]3C)c12", "activity change, negative = viability loss": "-34.9%"}, {"smiles": "CNCc1ccc(-c2[nH]c3cc(F)cc4c3c2CCNC4=O)cc1", "activity change, negative = viability loss": "14.9%"}, {"smiles": "Cc1cc(CN2CCN(c3c(Br)cnc4nc(-c5ccc(N6CCN(C)CC6)cc5)[nH]c34)CC2)no1", "Potency": "34.3 µM (active)"}, {"smiles": "CN1CCN(c2cccc(Nc3nc4c(-c5ccc(S(C)(=O)=O)cc5)cccn4n3)c2)CC1", "activity change, negative = viability loss": "-10.2%"}, {"smiles": "O=C(NOCC1CC1)c1ccc(F)c(F)c1Nc1ccc(I)cc1Cl", "activity change, negative = viability loss": "-4.7%"}, {"smiles": "Cc1nc(Nc2n[nH]c3c2CN(C(=O)NC(CN(C)C)c2ccccc2)C3(C)C)c2sccc2n1", "note": "(configuration not stated)", "Potency": "3.06 µM (active)"}, {"smiles": "CN[C@@H](C)C(=O)N[C@H]1CN(C(=O)CC(C)C)CC[C@H]2CC[C@@H](C(=O)NC(c3ccccc3)c3ccccc3)N2C1=O", "Potency": "0.611 µM (active)"}, {"smiles": "CN(c1nccc(=O)[nH]1)C1CCN(c2nc3ccccc3n2Cc2ccc(F)cc2)CC1", "activity change, negative = viability loss": "43.6%"}, {"smiles": "CC(C)(C(=O)NCC(F)(F)C(F)(F)F)C(=O)NC1C(=O)Nc2ccccc2-c2ccccc21", "note": "(configuration not stated)", "activity change, negative = viability loss": "5.3%"}, {"smiles": "CC(Oc1ccc2[nH]nc(/C=C/c3cnn(CCO)c3)c2c1)c1c(Cl)cncc1Cl", "note": "(configuration not stated)", "Potency": "3.06 µM (active)"}, {"smiles": "Nc1ccccc1NC(=O)c1ccc(CNC(=O)OCc2cccnc2)cc1", "Potency": "2.17 µM (active)"}, {"smiles": "CN(C)C/C=C/C(=O)Nc1cc2c(Nc3ccc(F)c(Cl)c3)ncnc2cc1OC1CCOC1", "note": "(configuration not stated)", "activity change, negative = viability loss": "-33.4%"}, {"smiles": "CC(=O)NCC(=O)N1C2CCC1c1cc(Nc3ncc(C(F)(F)F)c(NC4CCC4)n3)ccc12", "note": "(configuration not stated)", "Potency": "17.2 µM (active)"}, {"smiles": "CCOc1ccc(Nc2nc(-c3c(C)nc4ccccn34)cs2)cc1", "activity change, negative = viability loss": "-19.2%"}, {"smiles": "Cc1ccc(C(=O)Nc2ccc(CN3CCN(C)CC3)c(C(F)(F)F)c2)cc1C#Cc1cnc2cccnn12", "Potency": "12.2 µM (active)"}, {"smiles": "Nc1ccccc1NC(=O)c1ccc(CNc2nccc(-c3cccnc3)n2)cc1", "Potency": "0.432 µM (active)"}, {"smiles": "CCCCN(CCCC)C(=O)CN1C[C@H](c2ccc3c(c2)OCO3)[C@@H](C(=O)O)[C@@H]1c1ccc(OC)cc1", "activity change, negative = viability loss": "-4.83%"}]}]}
